# PubChem BioAssay (NCATS)
# Records with an inconclusive call do not appear. Active and inactive are the calls of the source. Unless noted, calls follow the shape of the dose curve; as a rule, active = well fitted curve in the direction sought with a large enough effect; inconclusive = small, poorly fitted or top-dose-only effect, or another doubt; inactive = no such curve, though single readings can be large; an effect the other way counts as inactive or inconclusive.
# Experiments:
# [1] = molecular target: Catechol O-methyltransferase (Homo sapiens) (UniProt P21964); assay: Confirmatory Screen for Target Class Profiling of Small Molecule Inhibitors of Methyltransferases (AID 1745852; calls by dose curve; also: potency is read from the fitted curve at half-maximal effect; as to activity change, negative = inhibition: % is scaled to controls: 0 for no effect and ±100 for the full control effect); conditions: MTase-Glo luminescence, SAH detection, recombinant enzyme; measured here: COMT max response; stronger effect = lower value
# [2] = molecular target: Guanidinoacetate N-methyltransferase (Homo sapiens) (UniProt Q14353); assay: as above; conditions: MTase-Glo luminescence, SAH detection, recombinant enzyme; activity change, negative = inhibition: at 57.3 µM (top of the series)
# [3] = molecular target: Nicotinamide N-methyltransferase (Homo sapiens) (UniProt P40261); assay: as above; conditions: MTase-Glo luminescence, SAH detection, recombinant enzyme; measured here: NNMT max response; stronger effect = lower value
# [4] = molecular target: Phenylethanolamine N-methyltransferase (Homo sapiens) (UniProt P11086); assay: as above; conditions: MTase-Glo luminescence, SAH detection, recombinant enzyme; measured here: PNMT max response; stronger effect = lower value
# [5] = molecular target: Cytochrome P450 3A4 (Homo sapiens) (UniProt P08684); assay: qHTS Assay for Activators of Cytochrome P450 3A4 (AID 885); conditions: recombinant CYP3A4, Luciferin-PPXE luminescence, 60 min; series mostly up to 57.1 µM; also: nearly all actives have a fitted effect of over 65% in size
# Method in brief: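 Quantitative HTS format: compounds preincubated with 20nM human CYP3A4 and Luciferin-PPXE substrate at KM, reaction started by NADPH regeneration, stopped after 60 min, luciferase luminescence read 20 min later.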
# [6] = molecular target: DNA dC->dU-editing enzyme APOBEC-3G (Homo sapiens) (UniProt Q9HC16); assay: qHTS for inhibitors of Vif-A3G interactions: Validation (AID 588379); conditions: Vif-A3G protein interaction assay; series mostly up to 46.1 µM; also: 0% is about no effect
# Method in brief: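 HeLa cells stably expressing Vif and A3G-eYFP, 700 cells/well, incubated overnight at 37 deg C, then exposed to compound overnight at 37 deg C. Inhibition of Vif-mediated degradation read as increased yellow fluorescence (Ex 488/Em 500-530) by laser-scanning cytometry.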
# [7] = molecular target: Glucocorticoid receptor (Homo sapiens) (UniProt P04150); assay: GR-GFP Redistribution (AID 450;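 active = compounds whose dose series gives a full or clear partial fitted curve of increased nuclear translocation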; also: potency is read from the fitted curve at half-maximal effect); conditions: U2OS GR-GFP nuclear translocation, laser cytometry, 2 h
# [8] = molecular target: Glucocorticoid receptor (Homo sapiens) (UniProt P04150); assay: GR-EFC Redistribution (AID 451; calls by dose curve; also: potency is read from the fitted curve at half-maximal effect); conditions: CHO-K1 GR-EFC translocation, beta-gal luminescence, 2 h
# Method in brief: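 Translocation of GR-ED fusion to nuclear EA restores b-gal, read by luminescence after 1 h room-temperature detection. Engineered CHO-K1 biosensor cells, 1,000/well, exposed 2 h at 37 C to titrations up to 46 uM final.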
# [9] = molecular target: ATP-dependent 6-phosphofructokinase (Trypanosoma brucei brucei) (UniProt O15648); assay: qHTS Assay to Find Inhibitors of T. brucei phosphofructokinase: hit validation (AID 492961);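 also: luminescence reports ADP formed as PFK phosphorylates fructose-6-phosphate with ATP; % is scaled to controls: 0 for no effect and ±100 for the full control effect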; conditions: T. brucei PFK, ADP-Glo luminescence; series mostly up to 51.4 µM
# Method in brief: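 ADP-Glo luminescence read-out of ADP formed by 1.25 nM PFK from 0.1 mM ATP and 0.5 mM F6P (TEA pH 8.0, 45 min, RT). Compounds titrated; activity normalized to no-enzyme and full-enzyme controls.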
# [10] = molecular target: Ubiquitin carboxyl-terminal hydrolase 1 (Homo sapiens) (UniProt O94782); assay: Inhibitors of USP1/UAF1: Pilot qHTS (AID 504865); conditions: purified USP1/UAF1, Ub-rhodamine cleavage fluorescence; series mostly up to 54.9 µM;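 also: rhodamine fluorescence freed from ubiquitin-rhodamine substrate followed over time; top concentration of the series differs between compounds; % is scaled to controls: 0 for no effect and ±100 for the full control effect; nearly all actives have a fitted effect of over 35% in size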
# Method in brief: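 In 50mM HEPES pH 7.8 containing 0.5mM EDTA, 1mM TCEP, 0.1 mg/ml BSA and 0.01% Tween-20, 1nM USP1/UAF1 is exposed to compound for 15 min, then Ub-Rho (150nM final) is added and fluorescence is read over time.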
# [11] = molecular target: Luciferin 4-monooxygenase (Photinus pyralis) (UniProt P08659); assay: Biochemical firefly luciferase enzyme assay for NPC (AID 624030);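 also: purified P. pyralis luciferase at 10 nM with luciferin and ATP substrate; 0% = DMSO and -100% = full luciferase inhibition by PTC124 control; nearly all actives have a fitted effect of over 70% in size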; conditions: purified P. pyralis luciferase, luminescence, 5 min; series mostly up to 58.6 µM
# Method in brief: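 Direct inhibition of firefly luciferase enzyme (10 nM final, 50 mM Tris Acetate) assessed by luminescence within 5 minutes. Percent activity scaled between DMSO and PTC124 positive control, with concentration-effect curves classified by fit quality and response.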
# [12] = qHTS profiling for inhibitors of Plasmodium falciparum proliferation (AID 504749); also: potency is read from the fitted curve at half-maximal effect;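 as to activity, negative = inhibition: 0% = DMSO vehicle and full inhibition = artemisinin control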; as to all read-outs here: nearly all actives have a fitted effect of over 60% in size; conditions: P. falciparum in erythrocytes, SYBR Green DNA, 72 h; for activity, negative = inhibition: at 28.7 µM (top of the series)
# Method in brief: (§1)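 Three-day growth assay of blood-stage parasites in erythrocytes (0.3% parasitemia, 2.5% hematocrit) at 37 C, 5% CO2, quantified by SYBR Green DNA staining after overnight detergent lysis.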
# ATS189 = assay: as above; conditions: P. falciparum in erythrocytes, SYBR Green DNA, 72 h; series mostly up to 28.7 µM
# Method in brief: as §1
# CP192 = assay: as above; conditions: P. falciparum in erythrocytes, SYBR Green DNA, 72 h; series mostly up to 28.7 µM
# Method in brief: as §1
# CP194 = assay: as above; conditions: P. falciparum in erythrocytes, SYBR Green DNA, 72 h; series mostly up to 28.7 µM
# Method in brief: as §1
# CP247 = assay: as above; conditions: P. falciparum in erythrocytes, SYBR Green DNA, 72 h; series mostly up to 28.7 µM
# Method in brief: as §1
# CP291 = assay: as above; conditions: P. falciparum in erythrocytes, SYBR Green DNA, 72 h; series mostly up to 28.7 µM
# Method in brief: as §1
# DFO2036 = assay: as above; conditions: P. falciparum in erythrocytes, SYBR Green DNA, 72 h; series mostly up to 28.7 µM
# Method in brief: as §1
# TAB113 = assay: as above; conditions: P. falciparum in erythrocytes, SYBR Green DNA, 72 h; series mostly up to 28.7 µM
# Method in brief: as §1
# [13] = molecular target: Cytochrome P450 2D6 (Homo sapiens) (UniProt P10635); assay: Cytochrome P450 family 2 subfamily D member 6 (CYP2D6) small molecule antagonists: luciferase biochemical (cell-free) qHTS assay (AID 1645840; active = well fitted curve in the direction sought with a large enough effect in the repeat runs; an effect the other way counts as inactive or inconclusive; also: nearly all actives have a fitted effect of over 55% in size; also: potency is read from the fitted curve at half-maximal effect; as to activity change, negative = inhibition: % is scaled to controls: 0 for no effect and ±100 for the full control effect); conditions: P450-Glo CYP2D6 enzyme, luciferin luminescence, 1 h; series mostly up to 57.4 µM
# Method in brief: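 P450-Glo luminescent screen: recombinant CYP2D6 enzyme–proluciferin substrate mix preincubated with compound 10 min at room temperature, then NADPH regeneration added for 1 h at room temperature. Detection reagent added for 20 min; luciferin light read as relative luminescence units.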
# Chain of Phenylethanolamine N-methyltransferase (Homo sapiens) (P11086 whole entry, looked up): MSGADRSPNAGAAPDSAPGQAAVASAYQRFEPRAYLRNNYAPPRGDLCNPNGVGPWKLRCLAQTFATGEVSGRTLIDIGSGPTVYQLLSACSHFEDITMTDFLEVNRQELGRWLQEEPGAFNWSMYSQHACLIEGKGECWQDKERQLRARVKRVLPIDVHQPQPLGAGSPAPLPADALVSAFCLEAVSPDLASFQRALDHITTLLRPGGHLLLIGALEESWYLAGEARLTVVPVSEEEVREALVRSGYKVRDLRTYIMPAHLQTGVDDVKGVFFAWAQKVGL
# Chain of Nicotinamide N-methyltransferase (Homo sapiens) (P40261 whole entry, looked up): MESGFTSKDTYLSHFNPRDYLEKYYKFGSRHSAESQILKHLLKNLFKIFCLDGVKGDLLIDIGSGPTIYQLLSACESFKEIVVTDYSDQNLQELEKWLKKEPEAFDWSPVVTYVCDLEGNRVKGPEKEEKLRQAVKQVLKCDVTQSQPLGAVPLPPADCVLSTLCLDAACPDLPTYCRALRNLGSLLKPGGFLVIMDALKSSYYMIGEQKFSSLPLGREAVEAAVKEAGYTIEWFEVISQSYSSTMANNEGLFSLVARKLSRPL
# Chain of Glucocorticoid receptor (Homo sapiens) (P04150 whole entry, looked up, the tested form may be a part): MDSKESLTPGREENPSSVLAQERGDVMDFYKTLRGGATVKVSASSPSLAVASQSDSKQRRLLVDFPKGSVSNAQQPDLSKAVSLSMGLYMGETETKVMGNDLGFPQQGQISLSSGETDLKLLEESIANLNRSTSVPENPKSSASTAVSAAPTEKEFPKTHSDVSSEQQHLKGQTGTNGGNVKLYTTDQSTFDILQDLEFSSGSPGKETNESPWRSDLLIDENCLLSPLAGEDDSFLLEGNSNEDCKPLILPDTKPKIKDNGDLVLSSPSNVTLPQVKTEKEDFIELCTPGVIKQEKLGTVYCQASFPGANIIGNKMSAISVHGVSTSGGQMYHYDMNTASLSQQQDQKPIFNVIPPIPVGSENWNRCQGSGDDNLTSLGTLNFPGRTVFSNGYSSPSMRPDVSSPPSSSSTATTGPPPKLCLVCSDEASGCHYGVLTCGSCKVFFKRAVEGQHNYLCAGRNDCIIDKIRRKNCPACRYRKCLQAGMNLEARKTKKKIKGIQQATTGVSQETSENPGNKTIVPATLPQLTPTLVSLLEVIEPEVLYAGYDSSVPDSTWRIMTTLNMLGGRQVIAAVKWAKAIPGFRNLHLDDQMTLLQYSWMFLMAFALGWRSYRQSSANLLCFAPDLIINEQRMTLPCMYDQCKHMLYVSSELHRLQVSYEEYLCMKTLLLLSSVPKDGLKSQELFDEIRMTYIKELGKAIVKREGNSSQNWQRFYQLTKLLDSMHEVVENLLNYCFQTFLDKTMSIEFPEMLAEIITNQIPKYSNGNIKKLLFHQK
# Chain of Cytochrome P450 2D6 (Homo sapiens) (P10635 whole entry, looked up): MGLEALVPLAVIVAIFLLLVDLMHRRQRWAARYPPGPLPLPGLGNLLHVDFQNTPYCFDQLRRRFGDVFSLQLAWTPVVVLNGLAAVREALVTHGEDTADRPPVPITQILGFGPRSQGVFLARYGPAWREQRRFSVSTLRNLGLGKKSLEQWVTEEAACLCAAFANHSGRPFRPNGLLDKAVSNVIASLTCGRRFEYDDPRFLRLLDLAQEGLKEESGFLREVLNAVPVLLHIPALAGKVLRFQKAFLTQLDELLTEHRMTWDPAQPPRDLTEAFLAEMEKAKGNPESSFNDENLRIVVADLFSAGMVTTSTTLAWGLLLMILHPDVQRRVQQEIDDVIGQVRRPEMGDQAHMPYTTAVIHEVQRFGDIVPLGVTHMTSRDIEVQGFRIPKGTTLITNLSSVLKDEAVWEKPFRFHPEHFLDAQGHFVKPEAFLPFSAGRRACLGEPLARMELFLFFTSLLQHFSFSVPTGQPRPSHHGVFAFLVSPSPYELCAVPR
# Chain of Ubiquitin carboxyl-terminal hydrolase 1 (Homo sapiens) (O94782 whole entry, looked up): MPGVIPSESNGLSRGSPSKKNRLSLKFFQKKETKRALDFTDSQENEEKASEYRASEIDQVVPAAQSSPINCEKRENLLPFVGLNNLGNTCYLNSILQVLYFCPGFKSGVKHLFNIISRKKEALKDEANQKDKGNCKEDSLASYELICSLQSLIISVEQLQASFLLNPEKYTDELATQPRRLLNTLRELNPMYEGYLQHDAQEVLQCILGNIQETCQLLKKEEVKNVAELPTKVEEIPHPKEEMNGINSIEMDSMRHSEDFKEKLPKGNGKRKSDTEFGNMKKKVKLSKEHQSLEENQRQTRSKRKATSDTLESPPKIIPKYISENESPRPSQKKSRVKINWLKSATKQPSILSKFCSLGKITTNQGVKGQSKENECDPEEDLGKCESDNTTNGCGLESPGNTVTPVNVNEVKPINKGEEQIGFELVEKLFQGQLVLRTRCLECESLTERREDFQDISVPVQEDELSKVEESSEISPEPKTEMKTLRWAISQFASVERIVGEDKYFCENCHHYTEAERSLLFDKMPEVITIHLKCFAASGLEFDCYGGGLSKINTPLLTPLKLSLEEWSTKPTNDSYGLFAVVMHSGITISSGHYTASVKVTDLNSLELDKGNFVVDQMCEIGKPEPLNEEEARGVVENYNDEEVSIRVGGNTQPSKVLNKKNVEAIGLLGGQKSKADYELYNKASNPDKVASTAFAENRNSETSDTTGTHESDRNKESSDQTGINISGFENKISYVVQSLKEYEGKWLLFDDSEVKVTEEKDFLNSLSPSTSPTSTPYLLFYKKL
# Chain of Cytochrome P450 3A4 (Homo sapiens) (P08684 whole entry, looked up): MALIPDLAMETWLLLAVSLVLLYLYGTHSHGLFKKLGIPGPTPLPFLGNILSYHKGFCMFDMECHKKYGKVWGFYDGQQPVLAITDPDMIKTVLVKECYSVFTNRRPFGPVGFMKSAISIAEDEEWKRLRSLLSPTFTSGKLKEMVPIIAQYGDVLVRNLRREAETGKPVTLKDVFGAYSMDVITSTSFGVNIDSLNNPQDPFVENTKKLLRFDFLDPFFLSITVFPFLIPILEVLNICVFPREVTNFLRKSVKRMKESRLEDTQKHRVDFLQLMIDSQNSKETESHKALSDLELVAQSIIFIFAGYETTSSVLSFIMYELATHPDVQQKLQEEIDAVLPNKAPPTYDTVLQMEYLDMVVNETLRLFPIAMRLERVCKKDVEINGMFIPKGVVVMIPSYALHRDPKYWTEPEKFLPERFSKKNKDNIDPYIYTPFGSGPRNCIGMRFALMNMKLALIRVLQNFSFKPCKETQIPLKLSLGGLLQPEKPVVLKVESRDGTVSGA
# Chain of Catechol O-methyltransferase (Homo sapiens) (P21964 whole entry, looked up): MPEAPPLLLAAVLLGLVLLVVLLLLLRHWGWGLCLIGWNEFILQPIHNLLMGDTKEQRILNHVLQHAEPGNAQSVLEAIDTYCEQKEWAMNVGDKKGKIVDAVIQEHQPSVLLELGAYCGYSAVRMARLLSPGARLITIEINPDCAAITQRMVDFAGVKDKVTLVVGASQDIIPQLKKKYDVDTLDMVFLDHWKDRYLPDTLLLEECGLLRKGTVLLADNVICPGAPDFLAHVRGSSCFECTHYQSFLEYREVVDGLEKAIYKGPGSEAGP
# Chain of Luciferin 4-monooxygenase (Photinus pyralis) (P08659 whole entry, looked up): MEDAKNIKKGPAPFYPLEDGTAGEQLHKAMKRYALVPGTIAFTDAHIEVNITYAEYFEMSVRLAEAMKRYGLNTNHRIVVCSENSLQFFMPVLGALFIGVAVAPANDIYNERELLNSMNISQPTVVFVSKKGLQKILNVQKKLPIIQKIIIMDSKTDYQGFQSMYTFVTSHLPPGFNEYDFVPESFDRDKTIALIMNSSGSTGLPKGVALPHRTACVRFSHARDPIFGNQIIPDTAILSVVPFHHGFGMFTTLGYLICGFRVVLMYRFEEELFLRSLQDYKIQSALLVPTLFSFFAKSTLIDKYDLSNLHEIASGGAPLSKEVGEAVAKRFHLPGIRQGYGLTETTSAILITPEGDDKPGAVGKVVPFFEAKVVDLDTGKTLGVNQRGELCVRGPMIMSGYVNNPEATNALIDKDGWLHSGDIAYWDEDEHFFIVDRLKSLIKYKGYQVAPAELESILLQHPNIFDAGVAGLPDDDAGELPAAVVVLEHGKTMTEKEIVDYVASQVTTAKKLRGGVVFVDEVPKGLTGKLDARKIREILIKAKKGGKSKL
# Chain of DNA dC->dU-editing enzyme APOBEC-3G (Homo sapiens) (Q9HC16 whole entry, looked up): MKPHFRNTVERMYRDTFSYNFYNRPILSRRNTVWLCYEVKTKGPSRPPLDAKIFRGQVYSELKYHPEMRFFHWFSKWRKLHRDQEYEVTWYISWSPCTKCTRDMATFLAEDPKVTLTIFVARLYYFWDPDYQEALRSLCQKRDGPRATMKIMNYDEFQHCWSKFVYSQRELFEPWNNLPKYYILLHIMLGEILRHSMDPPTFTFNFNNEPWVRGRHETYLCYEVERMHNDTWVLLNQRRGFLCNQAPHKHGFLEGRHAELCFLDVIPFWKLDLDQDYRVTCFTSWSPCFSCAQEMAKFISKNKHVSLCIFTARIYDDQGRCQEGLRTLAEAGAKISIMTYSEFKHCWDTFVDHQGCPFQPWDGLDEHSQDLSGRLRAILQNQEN
# Chain of ATP-dependent 6-phosphofructokinase (Trypanosoma brucei brucei) (O15648 whole entry, looked up): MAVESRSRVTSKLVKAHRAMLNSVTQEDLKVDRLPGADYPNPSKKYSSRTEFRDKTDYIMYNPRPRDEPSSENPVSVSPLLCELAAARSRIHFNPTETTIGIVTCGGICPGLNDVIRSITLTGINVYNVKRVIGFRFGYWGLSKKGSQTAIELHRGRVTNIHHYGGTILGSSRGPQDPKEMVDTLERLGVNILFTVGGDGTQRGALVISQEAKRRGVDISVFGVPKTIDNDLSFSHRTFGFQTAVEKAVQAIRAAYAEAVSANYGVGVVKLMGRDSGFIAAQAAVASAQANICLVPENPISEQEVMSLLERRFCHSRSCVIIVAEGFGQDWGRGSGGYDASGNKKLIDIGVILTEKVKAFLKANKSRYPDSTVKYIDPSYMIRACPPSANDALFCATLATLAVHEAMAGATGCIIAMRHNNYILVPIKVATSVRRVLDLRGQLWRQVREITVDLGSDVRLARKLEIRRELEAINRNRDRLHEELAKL
smiles,measurement,setting,value
O=C(/C=C/c1ccc(CN(CCO)CCc2c[nH]c3ccccc23)cc1)NO,activity,[1],18.9%
same,Potency,[2],34.3 µM (active)
same,activity,[3],-12.8%
same,activity,[4],-2.68%
C=C[C@@](C)(O)CC[C@@H]1[C@@]2(C)CCCC(C)(C)[C@@H]2CC[C@@]1(C)O,Potency,[5],inactive
same,outcome,[6],inactive
O=C(/C=C/C#Cc1cccc(NS(=O)(=O)c2ccccc2)c1)NO,activity,[1],41.7%
same,"activity change, negative = inhibition",[2],-11.3%
same,activity,[3],-13.8%
same,activity,[4],1.13%
COc1cc2c(NC3CCN(C4CCCCC4)CC3)nc(N3CCCN(C(C)C)CC3)nc2cc1OCCCN1CCCCC1,activity,[1],-2.63%
same,"activity change, negative = inhibition",[2],5.88%
same,activity,[3],-10.6%
same,activity,[4],-1.48%
C[C@@]12C(=O)OC(=O)[C@]1(C)[C@H]1CC[C@@H]2O1,Potency,[7],2.63 µM (active)
same,Potency,[8],> 20.6 µM (inactive)
same,outcome,[9],inactive
same,Potency,[10],inactive
same,Potency,[11],inactive
same,Potency,[12]; parasite line A,3.98 µM (active)
same,Potency,[12]; parasite line B,3.16 µM (active)
same,Potency,ATS189,2.82 µM (active)
same,Potency,CP192,4.55 µM (active)
same,Potency,CP194,2.87 µM (active)
same,Potency,CP247,1.78 µM (active)
same,Potency,CP291,3.22 µM (active)
same,Potency,DFO2036,3.98 µM (active)
same,Potency,TAB113,3.98 µM (active)
C=C1CCC2[C@](C)(CO)C(O)CC[C@]2(C)C1C/C=C1/C(=O)OCC1O (stereo partly specified),Potency,[5],inactive
same,outcome,[9],inactive
same,Potency,[10],inactive
same,Potency,[11],inactive
same,"activity, negative = inhibition",[12]; parasite line A,-24.6% (inactive)
same,"activity, negative = inhibition",[12]; parasite line B,-25.9% (inactive)
same,Potency,ATS189,inactive
same,Potency,CP192,inactive
same,Potency,CP194,inactive
same,Potency,CP247,11.2 µM (active)
same,Potency,CP291,inactive
same,Potency,DFO2036,inactive
same,Potency,TAB113,inactive
O=C(/C=C/c1cccnc1)NCCCCC1CCN(C(=O)c2ccccc2)CC1,Potency,[13],16.9 µM (active)
Cc1c(CN2CCN(C(=O)[C@H](C)O)CC2)sc2c(N3CCOCC3)nc(-c3cnc(N)nc3)nc12,Potency,[13],inactive
CN(CCOc1ccc(C[C@H](Nc2ccccc2C(=O)c2ccccc2)C(=O)O)cc1)c1ccccn1,Potency,[7],> 46 µM (inactive)
same,Potency,[8],> 46 µM (inactive)
same,Potency,[5],inactive
same,outcome,[6],inactive
C[C@H](CCC(=O)O)[C@H]1CC[C@H]2[C@@H]3[C@@H](O)C[C@@H]4C[C@H](O)CC[C@]4(C)[C@H]3CC[C@]12C,Potency,[13],inactive
COC[C@@H](c1ccc(C(F)(F)F)cc1)N1CCN(C2(C)CCN(C(=O)c3c(C)ncnc3C)CC2)C[C@@H]1C,Potency,[11],inactive
COC1=C(OC)C(=O)C(C/C=C(\C)CC/C=C(\C)CC/C=C(\C)CC/C=C(/C)CC/C=C(\C)CC/C=C(\C)CC/C=C(\C)CC/C=C(\C)CC/C=C(\C)CCC=C(C)C)=C(C)C1=O,Potency,[10],inactive
Cc1cccc(/C=N/Nc2cc(N3CCOCC3)nc(OCCc3ccccn3)n2)c1,Potency,[13],10.7 µM (active)
